Reference: PubChem BioAssay (NCATS)
Records with an inconclusive call do not appear. Entries that show only a call come without a potency. Unmarked numbers belong to inactive results. The source made the active and inactive calls. Calls follow the shape of the dose curve; as a rule, active = well fitted inhibition curve with a large enough effect; inconclusive = small, poorly fitted or top-dose-only effect; inactive = flat fitted curve, though single readings scatter.
Potency is read from the fitted curve at half-maximal effect.

Assay: qHTS for Inhibitors of Plasmodium falciparum (DD2) proliferation (AID 504314)
Conditions: P. falciparum Dd2 in erythrocytes, SYBR Green growth, 72 h; series mostly up to 6.11 µM
Source text: Plasmodium falciparum is a virulent malarial parasite that kills 1-2 million people worldwide each year. Malaria not only inflicts tremendous suffering and morbidity on the human population, but has dramatically influenced the course of civilization with profound sociological and economic implications (Shah, S. 2010). Transmitted by mosquitoes, the sporozoite form of the parasite enters the blood stream to infect hepatocytes, where they become merozoites that infect red blood cells (erythrocytes). Within erythrocytes, merozoites begin a […] cycle of growth and division, after which the parasite is released to infect new red blood cells. Gametocytes, which form within erythrocytes as well, circulate in the bloodstream and are ingested by the mosquito, thereby completing the life cycle (see CDC website). To profile malarial lines for differential chemical responses and to identify inhibitors of malarial growth, an assay that measures P. falciparum growth and replication within erythrocytes was employed. This assay uses a DNA binding fluorescent dye (SYBR Green) to detect parasite DNA following cell lysis. Because mature erythrocytes lack DNA, only Plasmodium-derived DNA is detected. The P. falciparum line cp250, derived from a malarial isolate from Cambodia, (Mu, J., et al. 2010) was added to the panel of lines, Dd2, HB3, 7G8 and GB4 in this study.
Laboratory of Assay Development and Screening Technology [ADST] and NIH Chemical Genomics Center [NCGC]
Boston University, Chemistry Department, Center for Chemical Methodology and Library Development [CMLD-BU]
NIH National Institute of Allergy and Infectious Diseases [NIAID]
ADST Assay Protocol Summary:
The 1536-well SYBR Green viability assay was based on the method of Bennett et al (2004) and described previously in 1536-well format (Yuan J., et al. 2009). For screening 3 ul culture medium was dispensed into 1536 well black clear bottom plates (Aurora Biotechnologies) using a Multidrop Combi (Thermo Fisher Scientific Inc.), 23 nL compounds in DMSO were added by a pin transfer (Cleveland, P.H. and Koutz, P.J, 2005) using a pin tool-based delivery system (Kalypsys), and 5 ul of erythrocytes infected with P. falciparum one of five lines (cp250, Dd2, HB3, 7G8 or GB4, 0.3% parasitemia, 2.5% hematocrit final concentration) were added. The plates were incubated at 37C in a humidified incubator in 5% CO2 for 72 h, and 2 ul lysis buffer (20 mM Tris HCl, 10 mM EDTA, 0.16% saponin, 1.6% triton X, 10X SYBR Green I (supplied as 10,000X final concentration by Invitrogen) was added to each well. The plates were mixed for 25 sec with gentle shaking and incubated overnight at room temperature in the dark. The following morning, fluorescence intensity at 485(14) nm excitation and 535(25) nm emission wavelengths was measured on an EnVision (Perkin Elmer) plate reader. Plate reads were normalized relative to the control inhibitor (0.29 uM artemisinin) and vehicle (DMSO) wells present on each plate and then corrected by an algorithm using vehicle-only control plates at the beginning and end of the compound plate stack.
Shah, S. (2010). The Fever: how malaria has ruled humankind for 500,000 years. New York, Sarah Crichton Books.
CDC web site, http://www.cdc.gov/malaria/about/biology/index.html
Mu, J., Myers, R.A., Jiang, H., Liu, S., Ricklefs, S., Waisberg, M., Chotivanich, K., Wilairatana, P., Krudsood, S., White, N.J., et Plasmodium falciparum genome-wide scans for positive selection, recombination hot spots and resistance to antimalarial drugs Nature Genetics 2010, 42, pp 268-271
Bennett TN, Paguio, M., Gligorijevic, B., Seudieu, C., Kosar, A. D., Davidson, E., and Roepe, P. D. Novel, rapid, and inexpensive cell-based quantification of antimalarial drug efficacy Antimicrobial Agents Chemother. 2004, 48(5): pp 1807-10
Yuan J, Johnson RL, Huang RL, Wichterman J, Jiang HY, Hayton K, Fidock DA, Wellems TE, Inglese J, Austin CP, Su XZ. […]
With CCN1C(=NCCc2ccccn2)NC(c2cccc(C(F)(F)F)c2)C(C(=O)OC)=C1C (stereo not given) the Potency was 533 nM (active).
With CCOC(=O)CCN1C(=O)[C@@H]2[C@H]3[C@H](O)[C@H](O)CC(=NNC(=O)OCc4ccc(OC)cc4)[C@@H]3CC[C@H]2C1=O the Potency was “inactive”.
In the case of C=CC1=C2C=C(C3CC3)N(C(CO)CO)C=C2C(=O)C(C)(OC(=O)c2ccco2)C1=O (stereo not given), the Potency was “inactive”.
In the case of COC(=O)CC1c2ccccc2C(Cc2ccc(OC)cc2)=C(C)N1C(=O)OC (stereo not given), the Potency was “inactive”.
For C=CCN1c2ccccc2[C@]23CCC(=O)N(CC(=O)OC)C2=NC(C(=O)OC)=C(C(=O)OC)[C@H]13, the Potency was “inactive”.
In the case of CCCCC1=CC2=C(c3ccco3)C(=O)C(C)(OC(=O)c3ccc(OC)cc3)C(=O)C2=CN1c1ccc(OC)cc1 (stereo not given), the activity, negative = inhibition was -0.773% [at 1.12 µM].
With COC(=O)C1=C(C(=O)OC)[C@@H]2N(C)c3ccccc3[C@@]23C[C@@H](C(=O)OC)N(C(=O)c2ccco2)C3=N1 the Potency was “inactive”.
For O=C1OC2(CCCCC2)CC2=C1[C@H]1O[C@](c3ccsc3)(Cc3c1ccc1ccccc31)O2, the Potency was “inactive”.
For CC#CCN1C(=O)NC(c2ccccc2)C(C(=O)OC)=C1C (stereo not given), the Potency was “inactive”.
With COc1ccc(C2=CC3=C(Br)C(=O)C(C)(O)C(=O)C3=CO2)cc1 (stereo not given) the Potency was “inactive”.
In the case of O=c1oc2ccccc2c2c1[C@H]1O[C@](c3ccsc3)(Cc3c1ccc1ccccc31)O2, the Potency was “inactive”.
With COc1cc2c(cc1OC)[C@@H]1O[C@](CCCCN3C(=O)c4ccccc4C3=O)(C2)Oc2c1c(=O)oc1ccccc21 the Potency was 1500 nM (active).
For CCOC(=O)CN1C(=O)N(CC)C(C)=C(C(=O)OC)C1c1ccccc1 (stereo not given), the Potency was “inactive”.
With CCN1C(=NCc2ccccc2)N[C@@H](c2ccccc2)[C@H](C(=O)OC)[C@H]1C the Potency was “inactive”.
With CCOC(=O)C1=CN(CCNC(=O)OC(C)(C)C)C(=O)NC1c1ccccc1 (stereo not given) the Potency was “inactive”.
With CC(=O)OC[C@H]1O[C@H](C#Cc2ccccc2)C=C[C@@H]1OC(C)=O the Potency was “inactive”.
For COC(=O)CCC(=O)OC1(C)C(=O)C=C2C=C3CCCN3C=C2C1=O (stereo not given), the Potency was “inactive”.
In the case of COc1ccc([C@]23Cc4cc(C#N)ccc4[C@H](O2)C2=C(CC4(CCCCC4)OC2=O)O3)cc1, the Potency was “inactive”.
With CC(C)=CCCC(C)=CCON=C1C[C@@H](O)[C@@H](O)[C@@H]2[C@H]3C(=O)N(Cc4ccc5c(c4)OCO5)C(=O)[C@@H]3CC[C@H]12 the Potency was “inactive”.
With C=CCNC(=O)[C@H]1C=C(OC)C(=O)C[C@H](c2ccccc2)[C@H]1C the Potency was “inactive”.
In the case of COC(=O)N[C@H](C[N+](=O)[O-])c1cccc(C)c1, the Potency was “inactive”.
With COCCN1C(=O)N[C@@H](c2cccc(C(F)(F)F)c2)[C@H](C(C)=O)[C@H]1C the Potency was “inactive”.
With CC1=CC[C@@H](COc2ccccc2)O[C@@]2(C1)C(=O)Nc1ccccc12 the Potency was “inactive”.
With CC1(OC(=O)c2ccco2)C(=O)C=C2C=C(c3ccsc3)OC=C2C1=O (stereo not given) the Potency was “inactive”.
C[C@H](NC(=O)N1CCc2nc(-c3ccccc3)c3c(c2C1)CO[C@@H](C)C3)c1ccccc1 showed an activity, negative = inhibition of 3.91% [at 1.12 µM].
For CCOC(=O)C(C)=NNC(C)=O, the Potency was “inactive”.
In the case of COC(=O)[C@H]1[C@@H](c2ccccc2)NC(=O)O[C@@H]1C, the Potency was “inactive”.
For C=C(C(C)=O)C(O)c1cccc(OC)c1 (stereo not given), the Potency was “inactive”.
In the case of C=CCC(Nc1ccc(OC)cc1)C(=O)OCC (stereo not given), the Potency was “inactive”.
With C[C@@H]1C=CCCO[C@]12C(=O)N(CC1CC1)c1cccc(Br)c12 the Potency was “inactive”.
For CC(C)[C@@H](OCc1ccccc1)[C@H](C)C=NOC[C@@H](C)[C@H](OCc1ccccc1)C(C)C, the Potency was “inactive”.
In the case of C[C@@H]1CC2CCCC2[C@]2(O1)C(=O)Nc1ccccc12 (stereo not given in full), the Potency was “inactive”.
For CC=COC(=O)N[C@@H](c1ccccc1)[C@]1(C(=O)OCC)CCCC1=O, the Potency was “inactive”.
For C=CCNC(=O)N1CCc2nc(CCCC)c3c(c2C1)CO[C@@H](C)C3, the Potency was “inactive”.
For CCN1C(=O)[C@@H]2[C@H]3[C@H](O)[C@H](O)CC(=NO[C@H](C)c4cn([C@@H]5COC[C@@H]5O)nn4)[C@@H]3CC[C@H]2C1=O, the Potency was “inactive”.
In the case of C=CCOC(=O)C1=C(C)N(CC)C(=O)NC1c1ccccc1 (stereo not given), the Potency was “inactive”.
With CCN1C(=O)[C@@H]2[C@H]3[C@H](O)[C@H](O)CC(=NNC(=O)OCc4ccccc4)[C@@H]3CC[C@H]2C1=O the Potency was “inactive”.
For Cc1c(O)ccc2c1OCO2, the Potency was “inactive”.
For CCN1C(=NCCc2ccc(Br)cc2)NC(c2ccccc2)C(C(=O)OC)=C1C (stereo not given), the Potency was “inactive”.
COc1ccc(-c2nc3c(c4c2C[C@H](c2ccccc2)OC4)CN(C(=O)c2cc(I)ccc2F)CC3)c(C)c1 gave an activity, negative = inhibition of -3.98% [at 1.12 µM].
